According to the supplement of paper PMC6555819:

Test system: PPARg:RXRa DBDmut IVT, anti-RXR (DBD mutation: RXRa K156A/R161A, NR concentration 270 nM, RXRa partner concentration 90 nM)
Assay: PBM binding z-score (relative to random genomic background probes); higher = stronger binding; sequences stand for … in GC…GCGATTGACAGCGTAGAATGAAGG
Procedure, shortened: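 Custom Agilent 4×180K protein-binding microarrays carried double-stranded probes, each with a 34-nt variable region. These regions held direct-repeat seeds, single-nucleotide variants, half-site ablations and random human genomic background sequences. Ligand-free nuclear receptor dimers were incubated on the arrays for 1 h, antibodies against each partner (one per run) detected binding, and scanned fluorescence was regression-normalized. Binding z-scores take the random background probes as reference.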

Compared with TCATCTAGGTAATACAGGTGAAAGTCGGCATCTA, CGTCCAAGGTCAGAAGGTCAGTGAAAGCGACGTG is lower in PBM binding z-score: 4.07 for the first, 2.28 for the second.

Compared with CATACAGGGTCAGCTAAGCCAGAGTAGGGACGGC, TATACAGGGTCAGAGGCCAGAGTACGAATGTCGA is higher in PBM binding z-score: 1.39 for the first, 1.65 for the second.

Going from GGATCGAGGGCATTCGAGTTGATAGCATGGCGAT to ACTAGTTGGTCAGCTGTGGTCACACACAATTCGG, the PBM binding z-score falls from 2.58 to 1.14.

Compared with TCGAGTAGGTTAGGGGCACTCAGAATGGCGTCGA, CCTAGAAGGCCAATCTGGGTCACTCAAGGCTTGA is higher in PBM binding z-score: 1.87 for the first, 3.74 for the second.

First: ACTTACGAGTCAACGAGGTTATAGCACGCGTATA
Second: TAGCCTAGGTCATGGGCTAGTATACCACGCGAAC
The PBM binding z-score of the first is lower: -0.235 for the first, 1.15 for the second.

Going from TCTGCTAGGTCAACGATGGTCATCTAATCTGCTA to TCTATTAGCTGATTAGGGCAACCGAAACAGCGGA, the PBM binding z-score falls from 4.28 to 1.49.

Compared with CTCGAAAGGTGGGTTGAGGTGAGTATACGGATAA, CGTCCAAGGTCATAGGAAGTCAGTGAAGACAGAT is higher in PBM binding z-score: 0.207 for the first, 3.11 for the second.

Going from ATCTATAGGTAACAAGTTCAGTGAAAGAGAGGAC to TCGTGTAGATCAAGCAGGTTAAGAAAGCCTGAGT, the PBM binding z-score falls from 2.14 to 1.24.

Compared with CCTGGGAGGACAACAGGAGGTCAGAGCTGCCAGA, AGAATGAGGGTATACGTAGATCAGGGAAGAAAGT is higher in PBM binding z-score: -0.657 for the first, 2.6 for the second.

Going from AATACAGGGTCACTAGGCTAGAGTAGGTACGAAT to TCGAGTAGGTTACTAATGGGGCATTCAGCTTTCT, the PBM binding z-score falls from 3.32 to 3.02.

First: GTACCAACGTGAATAGGTCGTTGATGAGTAGGCG
Second: CCTACTGGGCCATCAGGTTATTGATATCAACGTT
The PBM binding z-score of the first is lower: -0.261 for the first, 4.67 for the second.
